Bioassay records (PubChem BioAssay)
An excerpt weighted towards active compounds, which were near 1.6% of everything screened.
PABP1 MLLE inh – blocks PAM2 peptide binding to the PABP1 MLLE domain; P11940; inhibition, % at 20 µM; GST-MLLE / FITC-PAM2 fluorescence polarization; hit rate 0.36% among 360,000; in the data active = inhibition above about 35%, passing the limit was not always enough;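 note: plate controls were DMSO wells with GST-MLLE for no effect and wells lacking GST-MLLE protein for full effect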
Target sequence (P11940 whole entry, looked up, the tested form may be a part): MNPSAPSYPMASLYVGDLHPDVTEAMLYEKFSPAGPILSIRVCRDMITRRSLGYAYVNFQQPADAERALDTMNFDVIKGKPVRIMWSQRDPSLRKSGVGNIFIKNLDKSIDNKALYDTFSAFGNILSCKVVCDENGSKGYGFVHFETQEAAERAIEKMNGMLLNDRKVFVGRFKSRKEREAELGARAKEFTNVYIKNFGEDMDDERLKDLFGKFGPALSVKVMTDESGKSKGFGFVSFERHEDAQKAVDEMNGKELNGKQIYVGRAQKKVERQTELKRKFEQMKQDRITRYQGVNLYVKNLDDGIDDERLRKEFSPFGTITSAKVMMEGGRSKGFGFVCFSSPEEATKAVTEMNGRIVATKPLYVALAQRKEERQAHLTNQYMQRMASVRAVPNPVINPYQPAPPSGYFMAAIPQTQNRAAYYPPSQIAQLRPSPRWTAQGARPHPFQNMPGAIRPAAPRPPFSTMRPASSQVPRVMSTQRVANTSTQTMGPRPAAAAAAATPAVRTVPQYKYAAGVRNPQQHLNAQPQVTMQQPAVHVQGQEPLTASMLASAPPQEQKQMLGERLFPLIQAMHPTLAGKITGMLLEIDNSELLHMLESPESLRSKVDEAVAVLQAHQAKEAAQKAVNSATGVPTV
eIF4E-4G inh – eIF4E/eIF4G interaction inhibition in translation initiation; P63073+Q04637; TR-FRET eIF4E-eIF4GI(517-606) binding, 2 h; inhibition, % at 21.7 µM; hit rate 0.37% among 220,000; AID 782;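 active = inhibition above about 30%, limit read from the data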;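 note: 0% = full FRET control wells and 100% = background wells lacking eIF4GI fragment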
PABP FP inh – blocks human PABP binding to poly(A) RNA. P11940. calls only at 35 µM. fluorescence polarization. hit rate 1% among 290,000. AID 2014;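 note: calls also rest on retests at 20 µM and on dose response follow-up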
PERK inh – human PERK inhibition, primary cell-based screen; CHO PERK-DD fusion, SEAP luminescence translation reporter; inhibition, % at 5.6 µM; hit rate 0.17% among 220,000; AID 1416;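 active = inhibition above the mean inhibition of all tested compounds plus 3 SD, set separately per screening campaign, cut at about 2.9% in these data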;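 note: PERK kinase domain activated by AP20187 dimerizer at 100 nM; 0% = DMSO with dimerizer and 100% = rapamycin at 8.4 µM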
eIF4H inh – inhibitors of RNA binding by human eIF4H; eIF4H fluorescence polarization binding assay; inhibition, % at 35 µM; hit rate 0.94% among 290,000; AID 2012;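 note: calls also rest on retests at 20 µM and on dose response follow-up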
An asterisk follows results filed as active; i = inactive; u = inconclusive; x = not tested or not shown; + = active, no number; [ ] = remark or other dose. Unless noted, the rule behind the calls is not given here.

SMILES	PABP1 MLLE inh	eIF4E-4G inh	PABP FP inh	PERK inh	eIF4H inh
COC(=O)CSc1nc(SC)nc2c1sc1nc(-c3ccco3)c3c(c12)CC(C)(C)OC3	-11	x	x	x	x
O=C(O)CCN1CCc2ccccc2C1c1ccncc1 (centres undefined)	11	x	i	x	-4
COC(=O)c1ccccc1NC(=O)c1noc2c1CCC2	22	15	+	x	83*
O=C(N/N=C\c1cc(Br)c(Br)o1)c1cncc(Br)c1	11	-4	i	1	-7
Cn1c(=O)[nH]c2c(nc(-c3ccc(Cl)cc3)n2C)c1=O	12	x	i	x	61
COc1cccc(N=C2NC(=O)/C(=C/c3cc([N+](=O)[O-])ccc3O)S2)c1	-59	x	i	x	66
Cc1ccc([N+](=O)[O-])cc1-c1ccc2cccc(C)c2n1	-1	71*[fluorescence artefact?]	i	2	4
Cn1c(N)c(C(=O)COC(=O)c2cc(-c3ccco3)nc3ccccc23)c(=O)n(C)c1=O	6	4	+	-1	u
Cc1ccc(C(=O)Oc2coc(CSc3nnc(NC(=O)c4cccs4)s3)cc2=O)cc1	6	8	+	0	90*
CCCc1nc2ccc(Cl)cn2c1Cc1ccsc1	44*	x	x	x	x
COc1ccccc1OCCc1nnc(N)s1	-14	8	i	3.3*	-11
CC(C)(CCC(=S)N1CCOCC1)C1CCCCC1	42*	x	i	x	-2
C/C(=N\NC(=O)c1cc(O)cc(O)c1)c1ccc(NC(=O)Cc2ccccc2)cc1	3	x	+	x	101*
O=C(O)c1ccc(-c2cccc([N+](=O)[O-])c2)o1	-2	-4	i	0	4
CC(C)(C)c1ccc(C(=O)NCCCNC(=O)c2ccco2)cc1	4	x	i	x	-5
N#C/C(=C\c1c(N2CCC(C(N)=O)CC2)nc2ccccn2c1=O)C(=O)NCc1ccco1	-7	2	+	1	62*
O=C1CCNc2ccc(-c3ccccc3)cc21	158	3	i	0	6
O=C(N/N=C/c1ccccn1)c1ccc(NC(=O)c2cccc([N+](=O)[O-])c2)cc1	1	-7	+	0	75*
CCOc1ccc(N(CC(=O)N2CCCCCC2)S(C)(=O)=O)cc1	24	x	i	x	-7
c1cn(-c2ccc(-c3ccnc4ncnn34)cc2)cn1	-2	0	i	2	-2
O=C(O)/C=C/C(=O)N1CCN(S(=O)(=O)c2cc(C(F)(F)F)ccc2Cl)CC1	-1	0	+	0	2.1*
COc1ccccc1NC(=O)COC(=O)C1=NN(c2ccccc2)C(=O)CC1	-3	x	x	x	x
N#Cc1ccsc1NC(=O)COC(=O)CCCSc1nc2ccccc2s1	-18	-14	+	-1	102*
CCN1CCN(C(=O)Cn2cnc3sc(C)c(S(=O)(=O)N4CCN(c5ncccn5)CC4)c3c2=O)CC1	0	-1	i	2	8
CCc1ccc(C(=O)/C=C/Nc2ccc(S(=O)(=O)Nc3cnc4ccccc4n3)cc2)cc1	-27	-8	i	0	-1
SMILES	PABP1 MLLE inh	eIF4E-4G inh	PABP FP inh	PERK inh	eIF4H inh
O=C(NCc1ccco1)c1cc2ccc(O)cc2oc1=O	-7	x	+	1	u
Cc1c(NC(=O)Oc2ccccc2)sc(=S)n1C	39*	-1	i	1	-3
CCCNC(=O)C1(S(=O)(=O)c2ccccc2)CC=CC1	1	x	i	x	0
CCc1nc(SCC(=O)O)c(C#N)c2c1CCCC2	13	0	i	1	5
C=CCN(c1ccccc1)S(=O)(=O)c1cccc(C(=O)O)c1	14	0	i	3.4*	-17
COC(=O)c1c(NC(=O)CN2C(=O)NC3(CCC(C)CC3)C2=O)sc2c1CCC2 (centres undefined)	12	x	x	x	x
Cc1ccc(NC2CCCN(C(=O)CSc3ccncc3)C2)cc1C (centres undefined)	18	x	i	x	-8
COc1ccc(/C=C2/NC(=O)N(Cc3ccccc3F)C2=O)cc1OC	-3	-1	+	0	u
COC(=O)C(C)N1C(=O)S/C(=C\c2ccc(-c3ccc(C(=O)O)cc3C)o2)C1=O (centres undefined)	-97	x	+	x	52*
CCOc1ccccc1N(CC(=O)Nc1cccc2ccccc12)S(C)(=O)=O	3	x	i	x	-4
Nc1cc2nc3ccccc3oc-2cc1=O	12	3	+	0	92
CCCCCOc1ccc(C(=O)NCCC(=O)NCCCC(=O)OCC)cc1	-2	-2	i	-2	12
CCCCCCNC(=O)OC12CN(C(=O)OC(C)C)N(C(=O)OC(C)C)CC1(O)CN(S(=O)(=O)c1ccc(C)cc1)C2 (centres undefined)	-2	x	x	x	x
CNc1ccc(Br)cc(C(=O)/C=C/c2ccc3c(c2)OCO3)c1=O	-23	0	+	-1	92*
Cc1c(C(=O)O)sc2nc(SCC(=O)Nc3ccc(S(=O)(=O)NC(C)(C)C)cc3)[nH]c(=O)c12	2	1	i	0	0
CN(CCOc1ccccc1)C(=O)C1CCC(=O)N(CCc2ccc(Cl)cc2)C1 (centres undefined)	0	x	i	x	3
O=C(NCCN1CCCC1)c1ccc2c(c1)N(Cc1ccccc1)C(=O)c1ccccc1S2(=O)=O	-10	x	i	x	-10
CCCN1C(=O)/C(=c2\s/c(=C3\C=Cc4ccccc4N3CC)c(=O)n2-c2ccccc2)SC1=S	x	6	i	1	5
Cc1cc(Cl)ccc1NC(=S)NCC(O)c1ccccc1 (centres undefined)	7	x	i	x	-9
O=C(O)CSc1ncnc2sc3c(c12)CCC3	-1	x	+	1	60*
O=C(CCCSc1nc2ccccc2c(=O)[nH]1)c1ccc(F)cc1	-13	1	i	0	84*
NS(=O)(=O)c1ccc(CNC(=O)c2sccc2-c2ccccc2)cc1	-7	x	i	x	-7
NS(=O)(=O)c1ccc(CNC(=O)Cc2cccs2)cc1	-28	x	i	x	58*
COc1ccc(NS(=O)(=O)c2ccc3c(c2)[C@H]2C=CC[C@H]2[C@@H](c2ccc(C(=O)O)cc2)N3)cc1	-45	x	+	x	97*
CCCn1c(=C(C#N)C#N)s/c(=C2\C=Cc3ccccc3N2CC)c1=O	40*	-2	i	1	2
SMILES	PABP1 MLLE inh	eIF4E-4G inh	PABP FP inh	PERK inh	eIF4H inh
COC(=O)c1ccc(=O)c2nc3/c(=C/O)c(O)cc(=O)c3[nH]c12	6	55*	+	0	85*
CC(C)c1ccc(NC(=O)CCN2C(=O)[C@@H]3Cc4ccccc4CN3C2=O)cc1	2	x	i	x	2
CNC(=O)COC(=O)c1c2c(nc3ccccc13)CCC2	-19	14	i	1	66*
O=C(O)c1cc(-c2ccc(/C=C3/SC(=S)N(Cc4ccccc4)C3=O)o2)ccc1Cl	i	62*	+	0	86*
[O-]/[N+](=C\C=C\c1ccccc1)c1ccccc1	0	2	+	-1	1.1*
COc1ccc(-c2csc(NC(=O)CSc3nc(SC)ns3)n2)cc1	10	-6	i	1	-8
